About 83,000 compounds went through this panel and 20% of them were active in at least one assay; those are over-represented in the sample as a whole.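 For each line, cells grew in 96-well plates with the test compound present at a single concentration for 48 hours.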 Calls of active or inactive are those of the source. The calls were made as follows: active = growth percent below 10; inactive = the rest.
Assays:
Assay in all cases: NCI-60 one-dose screen, 48 h (100 = growth as untreated, 0 = no growth, -100 = all killed)
Conditions in all cases: 10 µM unless noted
T-47D breast = system: T-47D breast
BT-549 breast = system: BT-549 breast
MDA-MB-435 melanoma = system: MDA-MB-435 melanoma
SW-620 colon = system: SW-620 colon
MCF7 breast = system: MCF7 breast
HCT-116 colon = system: HCT-116 colon
HCC-2998 colon = system: HCC-2998 colon
KM12 colon = system: KM12 colon

Measured: growth

COc1ccc(C/C(=C(\C)c2ccc(OCCN3CCCC3)cc2)c2ccc(OCCN3CCCC3)cc2)cc1
active: MDA-MB-435 melanoma -77.2% | SW-620 colon -35.4% | MCF7 breast -7%
inactive: T-47D breast 77.6% | BT-549 breast 85% | HCT-116 colon 24.9% | HCC-2998 colon 68.9% | KM12 colon 47.9%

COc1ccc(NC(=O)c2cc(NCc3cc(O)ccc3O)ccc2O)cc1
inactive: T-47D breast 68.4% | BT-549 breast 71.8% | MDA-MB-435 melanoma 99.7% | SW-620 colon 100% | MCF7 breast 75.6% | HCT-116 colon 96.9% | HCC-2998 colon 107% | KM12 colon 88.3%

O=C(NCCNc1nccc(-c2c(-c3cccc(F)c3)nc3sccn23)n1)c1ccc(Cl)cc1
inactive: T-47D breast 49% | BT-549 breast 75.9% | MDA-MB-435 melanoma 32.1% | SW-620 colon 65.2% | MCF7 breast 27.7% | HCT-116 colon 33% | HCC-2998 colon 90.1% | KM12 colon 62.8%

COC(=O)/C=C1\S/C(=N\NC(=O)c2cc3ccc2/C=C\c2ccc(cc2)/C=C\3)N(Cc2ccccc2)C1=O
active: T-47D breast -6.25%
inactive: BT-549 breast 10.3% | MDA-MB-435 melanoma 91.6% | SW-620 colon 18.2% | MCF7 breast 32.7% | HCT-116 colon 49.5% | HCC-2998 colon 79.5% | KM12 colon 65.1%

O=C1/C=C/[C@@H](O)[C@@H]2C[C@@H](O)C[C@H]2/C=C/CCC[C@H](CCc2cccc3ccccc23)O1
active: T-47D breast 1.52% | MDA-MB-435 melanoma 6.06% | SW-620 colon -28% | MCF7 breast -30.8% | HCT-116 colon -63.9% | HCC-2998 colon 3.84% | KM12 colon -37.9%
inactive: BT-549 breast 13.5%

O=c1ccc(-c2nc(N3CCOCC3)c3ccccc3n2)c[nH]1
inactive: T-47D breast 77% | BT-549 breast 97.4% | MDA-MB-435 melanoma 99.7% | SW-620 colon 107% | MCF7 breast 89.1% | HCT-116 colon 101% | HCC-2998 colon 105% | KM12 colon 107%

Cc1cc2c(C(=O)NCC#N)cccc2n1-c1nc2c(c(NCc3ccccc3)n1)CCCC2
active: T-47D breast -16.6% | BT-549 breast -34.8% | MDA-MB-435 melanoma -59.8% | SW-620 colon 2.79% | MCF7 breast 1.12% | HCT-116 colon -14.4% | HCC-2998 colon -87.6% | KM12 colon -38.7%

CNC(=O)c1cccc(Cn2nc(C)c(NC(=O)c3ccc(COc4ccc(C(F)(F)F)cc4C)cc3)c2C)c1
active: T-47D breast 6.16%
inactive: BT-549 breast 19.7% | MDA-MB-435 melanoma 36.2% | SW-620 colon 77.3% | MCF7 breast 21.7% | HCT-116 colon 29.2% | HCC-2998 colon 68.5% | KM12 colon 61.7%

Cn1cc(-c2nc(-c3c[nH]c4c(Cl)nccc34)cs2)c2cc(Br)ccc21
inactive: T-47D breast 39.1% | BT-549 breast 95.7% | MDA-MB-435 melanoma 79.4% | SW-620 colon 98.6% | MCF7 breast 77.4% | HCT-116 colon 88.8% | HCC-2998 colon 114% | KM12 colon 86.2%

CC(=O)Nc1ccc(-c2ccc3c(c2)NC(=O)/C3=C\c2ccc[nH]2)cc1
active: MCF7 breast 9.83%
inactive: T-47D breast 37.5% | BT-549 breast 83.5% | MDA-MB-435 melanoma 90.6% | SW-620 colon 96.4% | HCT-116 colon 104% | HCC-2998 colon 104% | KM12 colon 45.4%

CC(c1ccccc1)C(C(=O)c1ccccc1)c1ccccc1 (centres undefined)
inactive: T-47D breast 91.5% | BT-549 breast 101% | MDA-MB-435 melanoma 110% | SW-620 colon 97.7% | MCF7 breast 98% | HCT-116 colon 74.5% | HCC-2998 colon 93.4% | KM12 colon 104%

O=S(=O)(NCCNc1nccc(-c2c(-c3cccc(F)c3)nc3sccn23)n1)c1ccccc1
inactive: T-47D breast 18.8% | BT-549 breast 50.4% | MDA-MB-435 melanoma 17.4% | SW-620 colon 44.5% | MCF7 breast 21.7% | HCT-116 colon 22.7% | HCC-2998 colon 66.4% | KM12 colon 28.8%

Cc1ccc(-c2[nH][nH]c(=O)c2-c2nc3ccccc3s2)cc1
inactive: T-47D breast 103% | BT-549 breast 123% | MDA-MB-435 melanoma 100% | SW-620 colon 93.9% | MCF7 breast 97.1% | HCT-116 colon 100% | HCC-2998 colon 99.7% | KM12 colon 103%

COc1ccccc1NC(=O)C1CC(c2ccc(F)cc2)=NO1 (centres undefined)
inactive: T-47D breast 93.9% | BT-549 breast 112% | MDA-MB-435 melanoma 103% | SW-620 colon 102% | MCF7 breast 90.8% | HCT-116 colon 103% | HCC-2998 colon 90.1% | KM12 colon 101%

CC(=O)N1c2ccccc2NC2=C(C(=O)NC2(C)C)C1c1ccco1 (centres undefined)
active: MDA-MB-435 melanoma -19.1%
inactive: T-47D breast 110% | BT-549 breast 86% | SW-620 colon 81.1% | MCF7 breast 37.9% | HCT-116 colon 87.8% | HCC-2998 colon 88.1% | KM12 colon 51.2%

COc1cc2nc(-c3ccc(C(F)(F)F)cc3)cc(OCCCN3CCOCC3)c2cc1OC
active: MDA-MB-435 melanoma -26%
inactive: T-47D breast 16.2% | BT-549 breast 30.5% | SW-620 colon 25.9% | MCF7 breast 44.4% | HCT-116 colon 15.1% | HCC-2998 colon 43.4% | KM12 colon 27.5%

O=C(Nc1ccccc1)Nc1ccc2cc3ccc(NC(=O)Nc4ccccc4)cc3nc2c1
active: T-47D breast -3.77% | SW-620 colon -62.7% | HCT-116 colon -57.1% | HCC-2998 colon -28.9%
inactive: BT-549 breast 86.2% | MDA-MB-435 melanoma 21.9% | MCF7 breast 27.2% | KM12 colon 38.9%

O=C(/C=C/c1c(-c2ccc(Cl)cc2)nn(-c2ccccc2)c1C(F)(F)F)c1ccc(Cl)cc1
inactive: T-47D breast 64.8% | BT-549 breast 97.4% | MDA-MB-435 melanoma 97.9% | SW-620 colon 104% | MCF7 breast 61.8% | HCT-116 colon 63.4% | HCC-2998 colon 103% | KM12 colon 84.8%

CC(C)=CCC[C@](C)(O)[C@H]1CC[C@]2(C)[C@@H]1CC[C@@H]1[C@@]3(C)C/C(=C/c4ccccc4)C(=O)C(C)(C)[C@@H]3CC[C@]12C
inactive: T-47D breast 87.4% | BT-549 breast 100% | MDA-MB-435 melanoma 90.3% | SW-620 colon 80.4% | MCF7 breast 94.6% | HCT-116 colon 85.1% | HCC-2998 colon 98.8% | KM12 colon 90%

CCCCCN1C=C/C(=C\C(=O)N2CCCc3ccccc32)c2ccccc21
inactive: T-47D breast 68.2% | BT-549 breast 79.7% | MDA-MB-435 melanoma 97% | SW-620 colon 88.8% | MCF7 breast 91% | HCT-116 colon 66.5% | HCC-2998 colon 102% | KM12 colon 90.4%

COc1ccc(C(=O)c2cc(C)c(OC)c(C)c2)c(OC)c1OC(=O)C(Cl)Cl
active: MDA-MB-435 melanoma -28.4% | HCT-116 colon 1.56% | HCC-2998 colon 9.93% | KM12 colon 8.08%
inactive: T-47D breast 59.5% | BT-549 breast 11.4% | SW-620 colon 20% | MCF7 breast 12.4%

COc1cc(NC(C)CCCNC(=O)CCC(=O)NCCCNCCCCCCCCNCCCNC(=O)CCC(=O)NCCCC(C)Nc2cc(OC)cc3cccnc23)c2ncccc2c1 (centres undefined)
active: T-47D breast 7.63%
inactive: BT-549 breast 95.2% | MDA-MB-435 melanoma 70.7% | SW-620 colon 78% | MCF7 breast 34.6% | HCT-116 colon 52.5% | HCC-2998 colon 69.5% | KM12 colon 82.1%

CCCCCCCCO/N=C\c1c2c(O)c3c(O)c(C)c4c(c3c1O)C(=O)C(C)(O/C=C\C(OC)C(C)C(OC(C)=O)C(C)C(O)C(C)C(O)C(C)/C=C\C=C(\C)C(=O)N2)O4 (centres undefined)
inactive: T-47D breast 30.5% | BT-549 breast 45.9% | MDA-MB-435 melanoma 13.5% | SW-620 colon 15.1% | MCF7 breast 21.7% | HCT-116 colon 11.6% | HCC-2998 colon 14.7% | KM12 colon 17.1%

COc1ccc(C(=O)c2cc(C)c(OC)c(C)c2)c(OC)c1NC(C)=O
inactive: T-47D breast 60.6% | BT-549 breast 16.3% | SW-620 colon 21.2% | MCF7 breast 20.8% | HCC-2998 colon 13.8%
active: MDA-MB-435 melanoma -65.2% | HCT-116 colon 8.06% | KM12 colon 8.12%

C#Cc1cccc(NC(=O)Nc2cccc(NC(=O)CCl)c2)c1
inactive: T-47D breast 27.8% [8.25 µM] | HCC-2998 colon 93.6% [8.25 µM] | KM12 colon 32.9% [8.25 µM]
active: BT-549 breast -15.1% [8.25 µM] | MDA-MB-435 melanoma -39.8% [8.25 µM] | SW-620 colon -42.3% [8.25 µM] | MCF7 breast 4.65% [8.25 µM] | HCT-116 colon 2.24% [8.25 µM]

COc1ccc(C(=O)NNc2nc(Cl)nc(N3CCN(C(c4ccccc4)c4ccccc4)CC3)n2)cc1
active: SW-620 colon 9.22% | HCT-116 colon 9% | HCC-2998 colon -10.7%
inactive: T-47D breast 85.5% | BT-549 breast 52.2% | MDA-MB-435 melanoma 90.6% | MCF7 breast 89.3% | KM12 colon 92.4%

O=C(Nc1ncc(Cc2cc(Cl)ccc2Cl)s1)c1cccs1
inactive: T-47D breast 44.8% | BT-549 breast 74.6% | SW-620 colon 48.5% | MCF7 breast 32.5% | HCT-116 colon 35.3% | HCC-2998 colon 58.4% | KM12 colon 31.2%
active: MDA-MB-435 melanoma 4.2%

O=C(c1nc2ccccc2[nH]1)C1C(c2ccc(Br)cc2)C2CC3CCCC[C@H]3N2[C@@]12C(=O)Nc1cc(Cl)ccc12 (some centres undefined)
inactive: T-47D breast 29.1% | BT-549 breast 71.6% | MDA-MB-435 melanoma 23.7% | SW-620 colon 31.2% | MCF7 breast 16% | HCT-116 colon 21.1% | HCC-2998 colon 39.7% | KM12 colon 37.9%

Reference: PubChem BioAssay (NCI)
